Inconclusive results are not listed. The source made the active and inactive calls. Calls come from the whole dose curve; as a rule, active = well fitted curve in the direction sought with a large enough effect; inconclusive = small, poorly fitted or top-dose-only effect, or another doubt; inactive = no such curve, though single readings can be large; an effect the other way counts as inactive or inconclusive.
How the values were obtained:
[1] = test system: NIH3T3; assay: qHTS assay to identify novel small-molecules to repurpose for Merkel cell carcinoma treatment (AID 1296009); conditions: MCC and control cell lines, CellTiter-Glo viability, 72 h; at 44.8 µM (top of the series) unless noted; note: nearly all actives have a fitted effect of over 60% in size
Outline: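 72 hr, 37 degree celsius; NPC 8-pt / MIPE 11-pt dose response; compound pinned in DMSO; CellTiter-Glo, 10 min RT, luminescence; normalized to no-cell and DMSO controls.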

[2] = test system: C33A; assay: Primary qHTS to identify gynecologic anti-cancer compounds using libraries of approved drugs and bioactive compounds (AID 1345084); conditions: Gynecologic cancer cell panel viability, ATPlite luminescence, 48 h; series mostly up to 57.5 µM; note: % is set by controls: 0 for no effect and ±100 for the full control effect; nearly all actives have a fitted effect of over 55% in size
Outline: (§1)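 Cells, 1,000 per well, plated 16 h, then exposed 48 h at 37 C to compounds. Viability by ATPlite luminescence after 15 min at room temperature.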

[3] = test system: CAOV3; assay: as above; conditions: Gynecologic cancer cell panel viability, ATPlite luminescence, 48 h; series mostly up to 57.5 µM
Outline: as §1

[4] = test system: CASKI; assay: as above; conditions: Gynecologic cancer cell panel viability, ATPlite luminescence, 48 h; series mostly up to 57.5 µM
Outline: as §1

CC(=O)OC1C(O)C(C)=C(CCC(C)CC(=O)O)C2(C)CCCC(C)(C)C12 (centres undefined)
inactive: outcome [1] | Potency [2] | Potency [3] | Potency [4]

O=C(/C=C/c1ccc(O)cc1)OC[C@]12O[C@H]1[C@@H](O)[C@@H]1C=CO[C@@H](O[C@@H]3O[C@H](CO)[C@@H](O)[C@H](O)[C@H]3O)[C@@H]12
inactive: outcome [1] inactive [at 17.4 µM] | Potency [2] | Potency [3] | Potency [4]

Nc1ncnc2c1ncn2[C@H]1CCCO1
inactive: outcome [1] | Potency [2] | Potency [3] | Potency [4]

CN(C)c1cccc(-c2c3c(=O)n(-c4ccccc4Cl)[nH]c3cc(=O)n2C)c1
inactive: outcome [1] | Potency [2] | Potency [3] | Potency [4]

C[C@]1(OC(=O)/C=C/c2ccccc2)C[C@H](O)[C@]2(O)C=CO[C@@H](O[C@@H]3O[C@H](CO)[C@@H](O)[C@H](O)[C@H]3O)C12 (some centres undefined)
inactive: outcome [1] inactive [at 17.4 µM] | Potency [2] | Potency [3] | Potency [4]

C=CCc1ccc(O[C@@H]2O[C@H](CO[C@@H]3O[C@@H](C)[C@H](O)[C@@H](O)[C@H]3O)[C@@H](O)[C@H](O)[C@H]2O)cc1
inactive: outcome [1] inactive [at 17.4 µM] | Potency [2] | Potency [3] | Potency [4]

COc1ccc2c(c1)O[C@H](O[C@@H]1O[C@H](CO)[C@@H](O)[C@H](O)[C@H]1O)C(=O)N2
inactive: outcome [1] | Potency [2] | Potency [3] | Potency [4]

CC[C@H](/C=C/[C@@H](C)[C@H]1CC[C@H]2[C@@H]3CC=C4C[C@@H](O)CC[C@]4(C)[C@H]3CC[C@]12C)C(C)C
inactive: outcome [1] inactive [at 4.96 µM] | activity change, negative = cytotoxicity [2] 8.42% [at 6.55 µM] | activity change, negative = cytotoxicity [3] 7.88% [at 6.55 µM] | activity change, negative = cytotoxicity [4] 17.1% [at 6.55 µM]

CCCC1=CC2=C(CO1)C(=O)C(C)(OC(=O)c1c(C)cc(OC)cc1O)C(O)C2 (centres undefined)
inactive: outcome [1] inactive [at 17.4 µM] | Potency [2] | Potency [3] | Potency [4]

COc1cc(/C=C/CO)ccc1O[C@@H]1O[C@H](CO)[C@@H](O)[C@H](O)[C@H]1O
inactive: outcome [1] | Potency [2] | Potency [3] | Potency [4]

OC[C@H]1O[C@@H](Oc2cc(O)cc(/C=C/c3ccc(O)cc3)c2)[C@H](O)[C@@H](O)[C@@H]1O
inactive: outcome [1] | Potency [2] | Potency [3] | Potency [4]

CC1(CO)CC2C(O)C(=O)C3(CO)CC3(C)C2C1 (centres undefined)
inactive: outcome [1] | Potency [2] | Potency [3] | Potency [4]

CCC(=O)NS(=O)(=O)c1ccc(-c2c(-c3ccccc3)noc2C)cc1
inactive: outcome [1] | Potency [2] | Potency [3] | Potency [4]

COc1cc2c(cc1OC)CN(C(=O)[C@@H](NCc1ccncc1)C(C)(C)C)CC2
inactive: outcome [1] | Potency [2] | Potency [3] | Potency [4]

COc1cc(C(C)=O)ccc1O[C@@H]1O[C@H](CO[C@@H]2O[C@@H](C)[C@H](O)[C@@H](O)[C@H]2O)[C@@H](O)[C@H](O)[C@H]1O
inactive: outcome [1] inactive [at 17.4 µM] | Potency [2] | Potency [3] | Potency [4]

O=C(/C=C/c1c(C(=O)O)[nH]c2cc(Cl)cc(Cl)c12)Nc1ccccc1
inactive: outcome [1] | Potency [2] | Potency [3] | Potency [4]

COc1ccc2c(c1O)OC[C@H]1c3ccc(O)cc3O[C@@H]21
inactive: outcome [1] | Potency [2] | Potency [3] | Potency [4]

COc1ccc2c(c1)OC[C@]1(O)c3cc4c(cc3O[C@H]21)OCO4
inactive: outcome [1] | Potency [2] | Potency [3] | Potency [4]

Cc1nnc(C(C)C)n1C1CC2CCC(C1)N2CC[C@H](NC(=O)C1CCC(F)(F)CC1)c1ccccc1 (some centres undefined)
inactive: outcome [1] | Potency [2] | Potency [3] | Potency [4]

CC(=O)OC1C=C(C(=O)O)C2(CO)CCC(C)C(C)(CCc3ccoc3)C2C1 (centres undefined)
inactive: outcome [1] inactive [at 17.4 µM] | Potency [2] | Potency [3] | Potency [4]

CC1=CCC2C(C)(CO)CCCC2(CO)C1CO (centres undefined)
inactive: outcome [1] | Potency [2] | Potency [3] | Potency [4]

Cc1coc2c1CC1OC1(C)CCC1OC1(C)C2 (centres undefined)
inactive: outcome [1] | Potency [2] | Potency [3] | Potency [4]

Cc1cn2c(N)c(Cl)cc(C(=O)NCC3CCN(CC(C)C)CC3)c2n1
inactive: outcome [1] | Potency [2] | Potency [3] | Potency [4]

C=C1CC2C3(C)C(O)CC(=O)C(C)(C)C3C(OC(C)=O)C(OC(C)=O)C2(C)C2C(=O)OC(C)(C(=O)OC)C(=O)C12C (centres undefined)
inactive: outcome [1] inactive [at 17.4 µM] | Potency [2] | Potency [3] | Potency [4]

CC1CCC2(C(=O)OC3OC(CO)C(O)C(O)C3O)CCC3(C)C(=CCC4C5(C)CC(O)C(O)C(C)(C(=O)O)C5CCC43C)C2C1(C)O (centres undefined)
inactive: outcome [1] inactive [at 17.4 µM] | Potency [2] | Potency [3] | Potency [4]

C[C@@H]1O[C@@H](O[C@@H]2[C@@H](O)[C@H](O[C@@H]3[C@@H](O)[C@@H](O)[C@H](O[C@H]4[C@H](OC(=O)[C@]56CCC(C)(C)C[C@H]5C5=CCC7[C@@]8(C)C[C@H](O)[C@H](O[C@@H]9O[C@@H](C)[C@H](O)[C@@H](O)[C@H]9O)[C@@](C)(CO)C8CC[C@@]7(C)[C@]5(C)C[C@H]6O)O[C@H](C)[C@H](O)[C@@H]4O)O[C@H]3C)OC[C@H]2O)[C@H](O)[C@H](O)[C@H]1O (some centres undefined)
inactive: outcome [1] inactive [at 9.27 µM] | activity change, negative = cytotoxicity [2] 1.27% [at 6.55 µM] | activity change, negative = cytotoxicity [3] 7.84% [at 6.55 µM] | activity change, negative = cytotoxicity [4] 0.934% [at 6.55 µM]

Source: PubChem BioAssay (NCATS)
